Consider 35 molecules from PubChem BioAssay AID485344 (National Center for Advancing Translational Sciences (NCATS), 2010).

One may read the inhibition as the relative decrease from the control value, in per cent.

Molecules are shown by their SMILES. In all, about 340,000 compounds went through this assay and about 6,900 (2%) were called active. The sample holds actives, similar compounds and a random draw of the others, so the mix is not that of the screen. Unmarked numbers belong to inactive results. Cut-off read from the data, not from the text of the source: active = inhibition above about 30%; inactive = below that, where a call was filed.

Sequence of D(2) dopamine receptor (Homo sapiens) (P14416 whole entry, looked up): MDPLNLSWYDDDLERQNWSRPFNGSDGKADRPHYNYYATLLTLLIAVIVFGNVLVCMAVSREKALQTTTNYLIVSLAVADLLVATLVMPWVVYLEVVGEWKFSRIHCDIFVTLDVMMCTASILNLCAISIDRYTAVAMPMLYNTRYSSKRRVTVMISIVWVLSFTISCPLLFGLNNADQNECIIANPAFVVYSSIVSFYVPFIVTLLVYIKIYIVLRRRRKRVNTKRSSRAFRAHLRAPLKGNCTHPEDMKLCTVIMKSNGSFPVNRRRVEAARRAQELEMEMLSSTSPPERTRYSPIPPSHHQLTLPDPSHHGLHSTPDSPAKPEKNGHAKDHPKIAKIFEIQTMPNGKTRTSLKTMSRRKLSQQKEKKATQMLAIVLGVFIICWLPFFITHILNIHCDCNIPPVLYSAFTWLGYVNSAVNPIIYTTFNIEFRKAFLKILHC

This test deals with D(2) dopamine receptor (Homo sapiens) (UniProt P14416). The experiment in a line: HTS Assay for Allosteric Antagonists of the Human D2 Dopamine Receptor: Primary Screen for Antagonists. Note: 0% is about no effect. To be noted: HEK293 TREx D2 cells, calcium flux, dopamine EC80; at 10 µM; stronger effect = higher value. From the text:
NIH Chemical Genomics Center [NCGC] NIH Molecular Libraries Probe Centers Network [MLPCN] MLPCN Grant: NS064831-01 Assay Submitter (PI): David Sibley Dopamine receptors (DARs) are involved in the etiology and/or therapy of a number of neuropsychiatric and endocrine disorders. For instance, all receptor-based antiparkinsonian drugs work via stimulating the D2 DAR subtype whereas all FDA-approved antipsychotic agents are antagonists of this receptor. […] There are three different types of allosteric modulators that we are seeking, two of which will stimulate or augment receptor signaling, allosteric agonists and potentiators, while the third, allosteric antagonists, will attenuate receptor signaling. The present primary screening assay measures compound antagonism after an EC80 addition of dopamine by tracking calcium flux in a […], inducible Hek293 Trex D2 cell line.
Freshly passaged cells are plated in 1536 well black, clear bottom plates at a density of 4000 cells/well in 3 ul of complete media containing 1x tetracycline inducer. After an overnight incubation at 30 C in 5% CO2, cells are loaded with 2 ul of the no wash Calcium Assay Kit (ABD Bioquest) and incubated at room temperature for 30 to 90 minutes. Agonist read: A 10 cycle (1 second/cycle) baseline measurement is taken and then the FDSS online 1536 pintool delivers 23 nl of compound library (as well as dopamine controls) to the plate. The plate is measured for kinetically at 1 cycle/sec for 180 seconds. Following the 180 second read, 1 ul of an EC80 (negative modulation assay) is delivered by an onboard pipette head. Measurements are taken kinetically for an additional 180 seconds.
A general note: Calcium flux is commonly read through the fluorescence of an indicator in the cells.
For `Cc1ccc(C2CN(C)CC2C(=O)c2ccc(F)cc2)cc1` (stereo not given), the inhibition was 70% (active). The figure for `COC(=O)C1=C(c2ccc(-c3ccccc3)c(F)c2)C[C@@H]2CC[C@H]1N2C(=O)NCc1ccc(F)cc1` is -5.61%.

`COC(=O)C1=C(c2ccc3ccccc3c2)C[C@@H]2CC[C@H]1N2C(=O)NCCO`: the inhibition is -12.6%. The figure for `CCN1CCN(Cc2cc(OC)c3c(c2)OCO3)CC1` is -21.1%; for `COc1ccc(CN2CCN(c3ccccc3F)CC2)c(OC)c1` it is 76.4% (active). In the case of `CC(C)c1ccc(O)c(CN2CCN(c3ccccc3)CC2)c1` it was -16.3%; in that of `CN1CCC(N(C)Cc2cccnc2)CC1`, 11.8%.

Regarding `COC(=O)C1=C(c2ccccc2OCc2ccccc2)C[C@@H]2CC[C@H]1N2C(=O)NCc1ccc(OC)cc1`, the inhibition was -2.56%. As for `COc1ccc(CNCCc2c[nH]c3ccccc23)cc1OC`, the inhibition is 22.9%. Regarding `COC(=O)C1=C(c2ccc(F)cc2OCc2ccccc2)C[C@@H]2CC[C@H]1N2C(=O)NCc1ccc(Cl)cc1`, the inhibition was -5.86%. In the case of `c1cncc(CNC2=NCCC2)c1` it was -1.77%; in that of `Cc1cc(=O)oc2c(C)c(OCC(=O)N3CCN(Cc4ccc5c(c4)OCO5)CC3)ccc12`, 3.54%; in that of `O=C(O)CCn1cc(C=C2C(=O)NC(=S)NC2=O)c(-c2cccc(Br)c2)n1`, 18.3%. Regarding `CCc1cccc2c(C#N)cn(CC(=O)N3CCOCC3)c12`, the inhibition is -4.1%. In the case of `COC(=O)C1=C(c2cccc(OCc3ccccc3)c2)C[C@@H]2CC[C@H]1N2C(=O)NCc1ccc(Br)cc1` it was -11.9%. The figure for `Oc1cc2c(cc1CN1CCN(c3ccccc3)CC1)OCO2` is 108% (active); for `COc1ccccc1CN1CCN(C(=O)Cc2ccccc2)CC1` it is -40.7%. In the case of `Fc1ccc(N2CCN(Cc3ccc4c(c3)OCO4)CC2)cc1` it was 65.6% (active); in that of `O=C(Cc1ccccc1[N+](=O)[O-])N1CCN(Cc2ccc3c(c2)OCO3)CC1`, -19.1%.

Take `Fc1cccc(F)c1CN1CCN(Cc2c(F)cccc2F)CC1`: the inhibition is -7.4%.

Consider `Cn1c(O)c(C(=Nc2ccc(F)cc2)c2ccccc2)c(=O)n(C)c1=O`, for which the inhibition was -2.27%. For `C[C@]12CC[C@H](O)C[C@H]1CC[C@@H]1C2CC[C@]2(C)[C@@H](C3=CC(=O)OC3)[C@@H](O)C[C@]12O` (stereo not given in full), the inhibition is 8.92%. Regarding `CN1CCC(OC(=O)c2cccc(F)c2)CC1`, the inhibition was 8.08%.

`CCOC(=O)C1(CCc2ccccc2)CCN(Cc2ccco2)CC1`: the inhibition is 1.26%.

For `c1cncc(CNCCc2c[nH]c3ccccc23)c1`, the inhibition is 33% (active). In the case of `COc1ccc(C(=O)C2CN(C)CC2C(=O)c2ccc(OC)cc2)cc1` (stereo not given) it was 4.54%; in that of `COC(=O)C1=C(c2ccc(F)cc2OCc2ccccc2)C[C@@H]2CC[C@H]1N2C(=O)NCc1ccc2[nH]ccc2c1`, 4.27%. The figure for `Cc1ccccc1NC(=O)COC(=O)c1cc(C)n(C2CC2)c1C` is 6.13%; for `COC(=O)C1=C(c2ccc(Cl)c(C(F)(F)F)c2)C[C@@H]2CC[C@H]1N2C(=O)NC(C)C` it is -9.37%. In the case of `CCOC(=O)C1(Cc2ccc(Cl)cc2)CCN(C(C)CCn2cccn2)CC1` (stereo not given) it was 77.6% (active). Take `COC(=O)C1=C(c2ccc(F)cc2OCc2ccccc2)C[C@@H]2CC[C@H]1N2C(=O)NCc1ccc(OC)c(OC)c1`: the inhibition was -1.84%.

Regarding `CCc1ccc(OCC(=O)N2CCN(CC(=O)Nc3ccccc3Cl)CC2)cc1`, the inhibition was -8.62%. The figure for `NCC(O)c1ccc(O)cc1` (stereo not given) is 32.1% (active); for `COC(=O)C1=C(c2ccc(Cl)c(C(F)(F)F)c2)C[C@@H]2CC[C@H]1N2C(=O)NC1CC1` it is -0.929%.

In the case of `COC(=O)C1=C(c2cccc(OCc3ccccc3)c2)C[C@@H]2CC[C@H]1N2C(=O)NNCc1ccccc1`, the inhibition is -6.45%.
